# D2 PAM-1 – human D2 receptor positive allosteric modulation; P14416; potentiation, % (no concentration beside the values); AID 624464; DiscoveRx D2 beta-arrestin cells, luminescence, 90 min; 100% = 57 uM dopamine signal; 360,000 compounds, 0.23% hits; in the data active = potentiation above about 50%; inconclusive = mostly about 30% to 49%
# Target sequence (P14416 whole entry, looked up): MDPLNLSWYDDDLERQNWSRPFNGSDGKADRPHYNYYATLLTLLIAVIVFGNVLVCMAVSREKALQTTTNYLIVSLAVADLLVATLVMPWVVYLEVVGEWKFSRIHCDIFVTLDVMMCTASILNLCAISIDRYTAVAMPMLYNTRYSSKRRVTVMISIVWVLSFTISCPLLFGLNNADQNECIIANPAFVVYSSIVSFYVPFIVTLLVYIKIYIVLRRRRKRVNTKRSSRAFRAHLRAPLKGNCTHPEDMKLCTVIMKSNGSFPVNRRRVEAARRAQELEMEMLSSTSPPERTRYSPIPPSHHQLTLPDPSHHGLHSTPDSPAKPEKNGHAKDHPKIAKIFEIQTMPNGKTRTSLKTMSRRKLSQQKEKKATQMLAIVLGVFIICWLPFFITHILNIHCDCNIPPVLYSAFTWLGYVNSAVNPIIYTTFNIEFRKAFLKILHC
#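 PathHunter D2 cells, attached overnight at 37 deg C, received compound in DMSO plus dopamine at EC20 (50 nM final) for 90 min at 37 deg C. Beta-arrestin recruitment was read as luminescence after 1 h with detection reagent at ambient temperature.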
# D2 antag – antagonizes the human D2 dopamine receptor. P14416. HEK293 TREx D2 cells, calcium flux, dopamine EC80. inhibition, % at 10 µM. 340,000 compounds, 2% hits; in the data active = inhibition above about 30%; inactive = below that, where a call was filed; also: 0% is about no effect
#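 Tetracycline-induced HEK293 T-REx cells expressing D2 force-coupled to calcium signalling were dye-loaded, exposed to compound for 180 s, then challenged with an EC80 of dopamine; calcium flux was followed kinetically for a further 180 s.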
# D2 ag-1 – agonists of human D2 dopamine receptor | P14416 | HEK293 T-REx D2 cells, calcium flux agonist mode | activation, % at 2 µM | 340,000 compounds, 0.53% hits;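 active = activation over 3 SD above normal in the single-dose calcium agonist read, cut at about 30% in these data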; also: 0% is about no effect
#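 Tetracycline-induced HEK293 Trex cells with D2 receptor force-coupled to calcium signaling, plated overnight at 30 C and loaded with no-wash calcium dye. Calcium flux read kinetically for 180 s after compound addition; responses flag agonists.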
# D2 PAM-2 – positive allosteric modulators of human D2 dopamine receptor. P14416. potentiation, % at 10 µM. HEK293 T-REx D2, calcium flux, EC20 dopamine potentiation. AID 485347. 340,000 compounds, 0.34% hits;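 active = potentiation over 3 SD above the plate norm, cut at about 30% in these data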; also: 0% is about no effect
#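 Primary screen. Calcium kinetics in induced HEK293 T-REx D2 cells: compound pre-addition 180 s, EC20 dopamine, 180 s more.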
# D2 ag-2 – activates the human D2 dopamine receptor | DiscoveRx PathHunter D2 beta-arrestin, luminescence, 90 min; 100% = 57 uM dopamine signal | activation, % (test concentration not listed) | 360,000 compounds, 0.084% hits; in the data active = activation above about 40%; inconclusive = between about 15% and that limit
#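 DiscoveRx PathHunter D2 beta-arrestin cells (2,100/well) attached overnight, then compound-stimulated 90 min at 37 C in HBSS/10 mM HEPES/0.1% Tween-20 buffer; beta-galactosidase complementation read by luminescence after 1 h at ambient temperature. Dopamine 57 uM final (EC100) as control.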
# * marks the source's active call; other numbers are inactive results; ? = inconclusive; · = no result shown. An excerpt weighted towards active compounds, which were near 2.4% of everything screened.
SMILES,D2 PAM-1,D2 antag,D2 ag-1,D2 PAM-2,D2 ag-2
CCOC(=O)CN(C(=O)CSc1nnc2c(n1)[nH]c1ccc(OC)cc12)c1ccc(F)cc1,-27,80*,1,-27,0
COc1ccccc1CNC(=O)COC(=O)c1n[nH]c2ccccc12,-8,-4,-1,-2,-1
COc1ccc(NC(=O)c2ccc(-c3ccccc3C(F)(F)F)o2)cc1,-32,49*,0,-23,-3
CCCCCc1c(C)nc(N2CCc3ccccc3C2)[nH]c1=O,-16,32*,-2,-14,-4
Nc1nc(CN2CCN(C(=O)c3ccco3)CC2)nc(Nc2cccc(Cl)c2)n1,27,-19,38*,0,?
CN(C)S(=O)(=O)c1cccc(NC(=O)c2ccc(OC(F)(F)F)cc2)c1,-31,46*,0,-24,1
Cc1cc(F)ccc1NC(=O)C1CCCN(S(=O)(=O)c2ccc3c(c2)CCCC(=O)N3)C1 (stereo not drawn),·,·,·,4,·
CCOC(=O)c1c(Nc2ccc(O)cc2)nnc(-c2ccccc2)c1-c1ccccc1,·,·,-2,·,·
Cc1cccc(/C(N)=N/OC(=O)N2c3ccccc3Sc3ccccc32)c1,51*,-18,0,7,?
COc1ccc(C(=O)NC2(C(F)(F)F)C(=O)NC(C)=C2C#N)cc1 (stereo not drawn),·,·,0,16,·
COc1ccccc1N1CCN(S(=O)(=O)c2c(C)sc3ncn(CC(=O)N(C)c4ccc(C(C)C)cc4)c(=O)c23)CC1,·,·,0,-2,·
CCOc1ccc(N(C(=O)c2snc(C(N)=O)c2N)C(C)C(=O)NC2CCCCC2)cc1 (stereo not drawn),-13,18,-3,·,6
O=C1c2cccc3c(N4CCCCC4)ccc(c23)C(=O)N1CCO,-7,6,19,-1,1
CCN(CC)S(=O)(=O)c1ccc2c(c1)N(CC(=O)N1CCN(c3cccc(Cl)c3)CC1)C(=O)CO2,·,·,-1,-8,·
Cc1ccc2nc(SCC(=O)Nc3cccc(Cl)c3)nc(=O)n2c1,-6,-14,1,-6,3
C=CCNc1nc(SC)nc2ccsc12,-18,32*,0,-4,-1
C/C(=N\NC(=O)c1ccc(C)cc1C)c1ccc2c(c1)OCO2,-8,-3,-1,-3,-1
O=C(COC(=O)/C=C/c1cccc([N+](=O)[O-])c1)Nc1ccc(Cl)cn1,-3,39*,0,13,-2
COC(=O)c1ccc(OCC2c3cc(OC)c(OC)cc3CCN2C(=O)c2cccc(C)c2)cc1 (stereo not drawn),·,·,0,6,·
COc1cc([N+](=O)[O-])ccc1NC(=O)N1CCC2(CC1)Nc1ccccc1-n1cccc12,·,·,·,-8,·
Nc1nc(CN2CCN(Cc3ccccc3)CC2)nc(N2CCCc3ccccc32)n1,-6,63*,0,-23,-2
COC(=O)NCC(c1ccc2c(c1)OCO2)N1CCN(c2ccccc2)CC1 (stereo not drawn),-19,-16,7,2,1
Cc1nn(-c2ccccc2)c(Cl)c1C(=O)NCc1cccs1,-3,44*,-1,-6,-1
O=c1cc(/C=C/c2ccccc2)oc2c1ccc1ccccc12,-1,10,-1,-15,-7
O=c1c2ccccc2[nH]c(=S)n1CCN1CCN(Cc2ccccc2)CC1,-22,52*,0,-29,-4
SMILES,D2 PAM-1,D2 antag,D2 ag-1,D2 PAM-2,D2 ag-2
CCOC(=O)c1cc(-c2ccccc2)n[nH]1,2,-15,-1,-1,-1
O=C(CCN1C(=O)c2ccc([N+](=O)[O-])cc2C1=O)Nc1ccc(O)cc1C(=O)O,61*,-2,-2,17,?
CCOC(=O)c1c(NC(=O)Nc2ccc(F)cc2)sc(C(=O)N(C)C)c1C,·,·,-1,6,·
COc1ccccc1N1CCN(CCCCOc2c(OC)cccc2OC)CC1,-37,78*,18,-28,1
S=C(Nc1ccc(Cl)cc1)NC1CCN(Cc2ccccc2)CC1,-31,69*,6,-22,0
CN(C)CCOCCOc1ccc(Cl)cc1C(C)(C)C,-10,64*,0,-17,-5
CC(C)N1CCN(S(=O)(=O)c2ccccc2)CC1,2,1,2,1,-1
Cc1c(Cl)c(C(=O)Nc2nc3ccccc3n2CCN2CCCCC2)nn1C,·,-15,-1,35*,·
O=C(CNC(=O)c1ccc(Cl)cc1)OCC(=O)c1ccc2c(c1)OCCO2,-11,41*,0,14,-2
CC(C)COC(=O)n1c(SCC(=O)N(C)C)nc2ccccc21,-7,31*,0,10,-6
COc1ccc(-c2nn(-c3ccccc3)cc2/C=N/NC(=O)c2cccc(S(=O)(=O)Nc3ccccc3Cl)c2)cc1,11,45*,1,-17,2
CNS(=O)(=O)c1ccc(C(C)(C)C)cc1,-2,65*,1,-24,-2
COc1cccc(C(C(=O)NC2CCCC2)N(CCC(C)C)C(=O)CCC(=O)Nc2cc(C)on2)c1 (stereo not drawn),-3,-18,1,-3,-1
COc1ccc(N2CCN(S(=O)(=O)c3ccc(OC)c(C(=O)N4CCCC4)c3)CC2)cc1,-13,48*,0,-10,-2
COc1cc(/C=C2\SC(=S)N(C(C(=O)O)c3ccccc3)C2=O)ccc1O (stereo not drawn),-20,1,33*,0,-10
Cc1cccc2sc(NNC(=O)C3COc4ccccc4O3)nc12 (stereo not drawn),5,10,-1,-2,7
Cc1ccc2cccc(NC(=S)NC(=O)c3ccccc3)c2n1,-13,4,0,33*,-3
CCOc1cc2[nH]c(=S)n(Cc3ccc(C(=O)NCCN(CC)CC)cc3)c(=O)c2cc1OCC,-24,50*,0,-22,-1
CCOc1ccc(N(CC)S(=O)(=O)N2CCCC(C(=O)NCc3ccccc3OCC)C2)cc1 (stereo not drawn),·,·,0,0,·
CCCCn1cc(S(=O)(=O)c2ccc(CC)cc2)c(=O)c2cc(F)c(N3CCCC(C)C3)cc21 (stereo not drawn),·,·,-1,7,·
O=C(Nc1ccccc1N1CCN(c2ccccc2)CC1)C12CC3CC(CC(C3)C1)C2,7,1,0,32*,1
CCc1nc2nc(C)cc(Nc3ccc(Br)cc3F)n2n1,·,·,0,16,·
CCOC(=O)N1CCC(NCCNC(=O)c2ccc(F)c(F)c2)CC1,-23,59*,20,-16,2
COc1ccc(F)cc1S(=O)(=O)NC1CC(C)(C)NC(C)(C)C1,0,-14,0,35*,-2
Cc1ccc(S(=O)(=O)N(CC(=O)Nc2c(C)cccc2C)c2cccc(Cl)c2)cc1,·,·,1,6,·

# Screening results from PubChem.
